Choline anaer gr = growth inhibitors of anaerobic choline-fed gram-negatives, minimal medium, absorbance. Gram-negative bacterium anaerobic choline minimal medium; stronger effect = lower value. calls only. 55,000 tested, 0.2% active; call rule not given here
Calls only; . = inactive; + = active, no number. Many of the other results were omitted from the sample, so hits are more common in it than they were.

SMILES	Choline anaer gr
CCC(C)n1[nH]c(=O)c2c1NC(=O)CSC2c1ccc(Br)cc1 (centres undefined)	.
CCCCCCCCCCCCCCCCOC[C@H](COP(=O)([O-])OCC[N+](C)(C)C)OC(C)=O	.
CCC1C=CC=CCC(C)C(O)C(C)C(=O)C(C)C(O)C(C)C(=O)C(C)C(O)C(C)C=CC(=O)OC2C(C)C(CC1)O[C@@]1(CCC(C)C(CC(C)O)O1)C2C (some centres undefined)	.
Cc1ccc(C)c(NC(=O)Cn2cc(C(=O)c3ccccc3)c3ccccc32)c1	.
COc1ccc2c(c1)C1(CCN(C(=O)NCCC(C)C)C1)C(=O)N2C (centres undefined)	.
CCC(=O)N1CCc2cc(N3CC(C(=O)N4CCC5(CC4)OCCO5)CC3=O)ccc21 (centres undefined)	.
CCCCCCCCCCCCCCCC(=O)OC[C@H](COP(=O)([O-])OCC[N+](C)(C)C)OC(C)=O	.
O=C1C[C@@H]2OCC=C3CN4CC[C@]56c7ccccc7N1[C@H]5[C@H]2[C@H]3C[C@H]46	+
CCOCCCNC(=O)N1CCC2(C1)C(=O)Nc1ccc(OC)cc12 (centres undefined)	.
CCCCCCCCCCCCCCCCOC[C@@H](COP(=O)([O-])OCC[N+](C)(C)C)OC(C)=O	+

Source: PubChem BioAssay
